# In PubChem BioAssay (NCI):
# This is part of a sample that, as a whole, favours compounds with a hit. Of some 79,000 tested, about 15% had one in any assay. Values without a mark were called inactive. Calls of active or inactive are those of the source. Rule as the data show it: active = growth inhibition above about 70%; inactive = the rest.
# Legend:
# [1] = NCI Yeast Anticancer Drug Screen. Data for the rad50 strain (AID 155);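 also: 0% = growth of vehicle-only cultures of the same strain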; conditions: S. cerevisiae rad50 strain growth inhibition, active compounds read high
# Outline: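 Yeast carrying a defined DNA repair defect were exposed to test compounds, and growth was compared with vehicle-treated controls to give percent inhibition.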
# [2] = NCI Yeast Anticancer Drug Screen. Data for the mec2-1 strain (AID 157); conditions: S. cerevisiae mec2-1 strain, active compounds read high
# Outline: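 Compounds were applied to mec2-1 yeast cells. Their growth was then compared with that of vehicle-treated cultures to give growth inhibition.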
# [3] = NCI Yeast Anticancer Drug Screen. Data for the sgs1 mgt1 strain (AID 161);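 also: 0% = growth of cultures given vehicle only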; conditions: S. cerevisiae sgs1 mgt1 strain, active compounds read high
# Outline: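 Compounds are added to genetically altered yeast, and growth is compared with cultures given vehicle alone to give percent inhibition.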
# [4] = NCI Yeast Anticancer Drug Screen. Data for the cln2 rad14 strain (AID 165);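 also: 0% = growth equal to vehicle treated cultures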; conditions: S. cerevisiae cln2 rad14 strain, active compounds read high
# Outline: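 Strain: cln2 rad14 yeast, altered in cell cycle control and DNA damage repair. Read-out: growth inhibition vs vehicle.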
# [5] = NCI Yeast Anticancer Drug Screen. Data for the bub3 strain (AID 167); conditions: S. cerevisiae bub3 mutant strain, active compounds read high
# Outline: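 Compounds were applied to a genetically altered yeast strain carrying a cell-cycle control defect. Growth inhibition was scored against vehicle-treated controls.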
# [6] = NCI Yeast Anticancer Drug Screen. Data for the mlh1 rad18 strain (AID 175); conditions: S. cerevisiae mlh1 rad18 strain growth inhibition, active compounds read high
# Outline: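 A repair-deficient yeast strain is exposed to test compound, and growth is scored relative to vehicle-treated controls.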
# [7] = at 5.0 µM (retest, dose inferred, filed as 0.5)
# [8] = at 50.0 µM (retest, dose inferred, filed as 5.0)
SMILES,"growth inhibition [1, 7]","growth inhibition [1, 8]",growth inhibition ([1]; at 50.0 µM),"growth inhibition [2, 7]","growth inhibition [2, 8]",growth inhibition ([2]; at 50.0 µM),"growth inhibition [3, 7]","growth inhibition [3, 8]",growth inhibition ([3]; at 50.0 µM),"growth inhibition [4, 7]","growth inhibition [4, 8]",growth inhibition ([4]; at 50.0 µM),"growth inhibition [5, 7]","growth inhibition [5, 8]",growth inhibition ([5]; at 50.0 µM),"growth inhibition [6, 7]","growth inhibition [6, 8]",growth inhibition ([6]; at 50.0 µM)
CN(C)c1ccccc1CN1CCCN(Cc2ccccc2N(C)C)C1,-4%,7%,69.8%,8%,26%,50%,1%,35%,75.2% (active),0%,2%,4.45%,2%,6%,1.5%,18%,35%,63.3%
S=c1c2cn[nH]c2nc2scc(-c3ccc(Cl)cc3)n12,1%,98% (active),45.4%,-29%,97% (active),49.7%,-27%,98% (active),65.9%,24%,98% (active),33.9%,-4%,97% (active),49%,11%,97% (active),30.6%
CN1CCCCC1c1cc2c3ccccc3ccn2c1-c1ccccc1 (stereo not given),71% (active),95% (active),96.5% (active),62%,99% (active),98.3% (active),75% (active),94% (active),98.7% (active),-7%,92% (active),94.8% (active),9%,96% (active),98.4% (active),69%,92% (active),98.5% (active)
CNCCN[C@@H]1c2cc3c(cc2[C@@H](c2cc(OC)c(O)c(OC)c2)[C@H]2C(=O)OC[C@@H]21)OCO3,96% (active),97% (active),78.8% (active),43%,91% (active),65.3%,-24%,75% (active),88.1% (active),3%,42%,82.4% (active),-3%,84% (active),87% (active),43%,89% (active),87.8% (active)
Nc1c2c(=O)[nH]c(=O)c2c(N)c2c(=O)c3ccccc3c(=O)c12,36%,53%,78.2% (active),21%,47%,35.8%,50%,72% (active),38%,-26%,41%,34.5%,21%,78% (active),29.4%,30%,59%,60.6%
CCNc1cc2c3c(c1)CCCN3CCC2,15%,40%,-15.7%,13%,27%,-20.7%,14%,18%,-1.15%,20%,24%,-46.1%,15%,30%,-17%,17%,51%,-10.7%
C[n+]1cc2c3ccccc3ccc2c2ccccc21,37%,79% (active),59.3%,37%,69%,53.2%,32%,66%,75.2% (active),26%,45%,56%,7%,57%,47%,39%,83% (active),40.3%
O=S(=O)(Nc1ccccn1)c1ccc(N=Cc2c3ccccc3nc3cc(Cl)ccc23)cc1,2%,27%,98.8% (active),5%,18%,85.8% (active),1%,1%,99.2% (active),4%,-17%,97.5% (active),9%,6%,57.6%,5%,6%,98.2% (active)
Nc1ncnc2c1ncn2CC(O)CN(CCO)CCO (stereo not given) (tested in a mixture with another compound),-24%,-1%,-5%,-10%,-7%,-3.15%,-11%,-3%,-12.1%,-12%,4%,18.8%,7%,15%,2%,-15%,-17%,22.2%
COc1ccc(/C=N/n2c(C)nc3c(sc(=S)n3-c3ccccc3)c2=O)cc1,3%,-12%,13.6%,-3%,-6%,46.8%,3%,23%,11.4%,-15%,4%,8.15%,12%,29%,47.4%,22%,-12%,10.8%
